Screening results from PubChem BioAssay.
The sample as a whole holds a higher share of hits than the screen did.
12-LOX inh: blocks human arachidonate 12S-lipoxygenase | Potency, µM (doses to about 108 µM), for the others: at the highest dose activity change, negative = inhibition, actives largely listed as inhibitors | P18054 | AID 1671190 | hit rate 1.1% among 580,000 | purified 12hLO, xylenol orange hydroperoxide absorbance; further: potency means the concentration at half of the fitted maximal effect
Target sequence (P18054 whole entry, looked up): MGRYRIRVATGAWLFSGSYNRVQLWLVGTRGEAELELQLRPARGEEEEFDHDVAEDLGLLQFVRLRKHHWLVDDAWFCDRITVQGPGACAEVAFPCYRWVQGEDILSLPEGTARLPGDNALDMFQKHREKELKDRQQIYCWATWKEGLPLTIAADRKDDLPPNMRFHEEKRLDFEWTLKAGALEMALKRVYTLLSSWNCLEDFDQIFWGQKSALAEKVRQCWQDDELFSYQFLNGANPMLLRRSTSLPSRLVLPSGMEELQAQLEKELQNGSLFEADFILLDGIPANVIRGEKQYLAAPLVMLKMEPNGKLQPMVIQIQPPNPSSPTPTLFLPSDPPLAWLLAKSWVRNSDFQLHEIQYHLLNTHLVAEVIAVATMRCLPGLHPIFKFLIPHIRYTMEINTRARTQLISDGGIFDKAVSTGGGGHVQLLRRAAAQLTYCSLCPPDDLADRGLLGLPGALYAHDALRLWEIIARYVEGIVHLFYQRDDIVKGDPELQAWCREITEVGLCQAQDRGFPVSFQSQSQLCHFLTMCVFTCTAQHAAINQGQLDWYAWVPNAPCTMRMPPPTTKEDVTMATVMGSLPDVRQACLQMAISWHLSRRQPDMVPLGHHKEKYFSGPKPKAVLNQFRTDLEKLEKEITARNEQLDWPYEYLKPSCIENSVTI
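Purified human 12hLO at 150 nM in 25 mM Hepes, 0.01% Triton X-100, pH 7.0, preincubated 15 min at room temperature with compound. Reaction started with 40 uM arachidonic acid, 30 min at room temperature. Hydroperoxide measured by Fe-xylenol orange, 573/405 nm absorbance ratio.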
HT1080NT lethal: kills 2HG-producing HT-1080-NT fibrosarcoma cells; AID 686970; Potency, µM (top dose mostly 46.1 µM), inactives show top-dose activity, negative = less viability, hits mostly cytotoxic; HT-1080-NT fibrosarcoma viability, CellTiter-Glo ATP luminescence, 48 h; hit rate 1.6% among 360,000;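 further: NT is the 2HG producing partner of a matched IDH1 knockdown line; potency means the concentration at half of the fitted maximal effect; 0% = DMSO-treated cells and -100% = media-only wells without cells; nearly all actives have a fitted effect of over 55% in size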
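Luminescent CellTiter-Glo readout after 48 hours of compound exposure at 37 degrees C defined viability of HT-1080-NT cells. Activity was normalized to DMSO wells and cell-free media wells; concentration-response curves were fitted and assigned curve classes.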
DT40 TDP1 no CPT: qHTS for Inhibitors of human tyrosyl-DNA phosphodiesterase 1 (TDP1): qHTS in cells in absence of CPT. DT40 Tdp1-/- hTDP1 cells, no CPT, ATP luminescence, 48 h. Potency, µM (series often up to 46.2 µM), inactives show top-dose activity change, negative = growth inhibition, usual class: inhibitors. hit rate 15% among 420,000. AID 686978, 2013; further: potency means the concentration at half of the fitted maximal effect; nearly all actives have a fitted effect of over 55% in size
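No-CPT arm: Tdp1-/-;hTDP1 DT40 cells (400/well) plus compounds, incubated ≥48 hr at 37 °C. Readout CellTiter-Glo luminescence.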
DT40 TDP1 CPT: growth inhibition of DT40 Tdp1-/-;hTDP1 cells with camptothecin (screen for TDP1 inhibitors) | chicken DT40 Tdp1-/-;hTDP1 cells + 20 nM CPT, ATP luminescence, 48 h | Potency, µM (series often up to 46.2 µM), for the others: at the top dose activity change, negative = growth inhibition, hits mostly inhibitors | hit rate 12% among 420,000 | AID 686979; further: potency means the concentration at half of the fitted maximal effect; nearly all actives have a fitted effect of over 55% in size
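Cell growth measured by CellTiter-Glo luminescence after a minimum 48 h, 37 C compound exposure with 20 nM CPT in Tdp1-knockout DT40 cells stably expressing hTDP1, seeded 400/well; qHTS titration format.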
IL-1B inflam inh: inhibitors of inflammasome signaling (IL-1 beta secretion) | THP-1 LPS/ATP IL-1B secretion, AlphaLISA, 16 h; hits give low values | activity change, % at 57.5 µM | hit rate 4.7% among 360,000 | AID 743279; in the data active means activity change below about -50%; inconclusive means mostly about -30% to -49%
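Secreted IL-1B measured by AlphaLISA bead assay after 16 h compound exposure of THP-1 cells; compounds (final up to 57.5 uM) added 1 h before LPS (250 ng/mL) and ATP (1.25 mM) stimulation; lower signal means less secretion.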
HT1080 IDH1KD tx: kills HT-1080 cells with IDH1 knockdown; HT-1080 IDH1 knockdown viability, ATP luminescence, 48 h; Potency, µM (titrated, usually from 46.1 µM), for inactives: at the top dose activity, negative = toxicity, usual class: cytotoxic; hit rate 2% among 360,000;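 further: potency means the concentration at half of the fitted maximal effect; 0% = DMSO wells and -100% = cell-free medium wells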
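In this qHTS, HT-1080 cells depleted of IDH1 are exposed for 48 h at 37 °C to compound titrations. Toxicity is scored from CellTiter-Glo luminescence, with DMSO as full viability and medium alone as none.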
* = called active by the depositor; ? = inconclusive; / = no result shown; [ ] = another dose, or the depositor's remark. Unless noted, the call rests on the fitted dose curve; in most records, active means well fitted curve in the direction sought with a large enough effect; inconclusive means small, poorly fitted or top-dose-only effect, or another doubt; inactive means no such curve, though single readings can be large; an effect the other way counts as inactive or inconclusive. Unless noted, on the % scale 0 is the no-effect control and ±100 the full control effect.

SMILES	12-LOX inh	HT1080NT lethal	DT40 TDP1 no CPT	DT40 TDP1 CPT	IL-1B inflam inh	HT1080 IDH1KD tx
COc1ccc(-n2c(=O)c(CCc3ccccc3)nc3cnc(N4CCN(C)CC4)nc32)cc1	13µM*	/	-25%	-10%	/	/
O=C(CN1C(=O)NC2(CCOCC2)C1=O)Nc1ccc2c(c1)CCC2	-9%	/	/	/	/	/
COc1ccc(CCC(C)N(C)Cc2ccccc2)cc1 (stereo not drawn)	-71%	-4%	?	-21%	-4	-2%
CSc1ccc(/C=C(\NC(=O)c2ccc(C)cc2)C(=O)NN)cc1	94%	-4%	4%	8%	?	4%
O=C(NC1CCN(c2cc(-c3cccs3)[nH]n2)C1)c1cc(F)ccc1Cl (stereo not drawn)	47%	/	/	/	/	/
COc1ccc(CCN(C)CCC(=O)Nc2cccc(C)c2)cc1OC	-2%	2%	-26%	-23%	-22	-2%
COc1cc(OC)c2c(-c3ccccc3)cc(=O)oc2c1C(CCN1CCCC(C)C1)c1ccc(N(C)C)cc1 (stereo not drawn)	-25%	-20%	21µM*	?	-27	-18%
CCc1nn(CCCC(=O)N2CCN(c3cc(Cl)ccc3C)CC2)c(=O)c2cc3occc3n12	-26%	/	23µM*	?	/	/
Cc1cccc(C2CC(c3ccccc3)=NN2c2ccc(S(N)(=O)=O)cc2)c1 (stereo not drawn)	?	?	?	?	-22	?
O=C(NCc1ccco1)c1cc([N+](=O)[O-])ccc1N1CCCCC1	-18%	-6%	?	16µM*	-17	-7%
Cc1ccc(OCC(=O)N/N=C\c2cccn2C)c([N+](=O)[O-])c1	-6%	-11%	?	4%	-2	5%
COc1ccc(N=c2oc3cc(O)ccc3cc2C(=O)Nc2ccccn2)cc1OC	-16%	19%	2.1µM*	1.5µM*	-28	11%
COc1ccc(C(=O)N[C@@H]2CCC[C@@H]2C(=O)NCCC(C)C)cc1	-2%	/	/	/	/	/
O=C(NCCc1ccc(Cl)cc1)C1CCC(CNc2nc(=S)[nH]c3ccccc23)CC1 (stereo not drawn)	-6%	-10%	9.2µM*	6.5µM*	-3	3%
CCCCN1C(=O)C(CC(=O)NC2CCCC2)CC(C(=O)N2CCCCCC2)=C1C (stereo not drawn)	11%	-4%	-18%	-5%	/	4%
COc1ccccc1CNCc1ccc2c(c1)OCO2	-2%	-1%	?	-17%	-22	1%
COc1cccc(CNC(=O)C2CCN(c3cc(C(F)(F)F)nc(C)n3)CC2)c1	11%	/	/	/	/	/
CCN(C(=O)CSc1nnc(Cn2nnc3ccccc32)o1)c1nc(C)cs1	?	-1%	?	?	22	-4%
O=C(NCc1ccncc1)[C@@H]1C[C@@H](c2ccc(F)cc2)N([S+](=O)([O-])c2cccnc2)C1	-33%[176 µM]	/	/	/	/	/
CCOc1ccc(-n2c(=O)c3c(C)c(C)sc3n(CC(=O)N3CCC(C)CC3)c2=O)cc1	?	/	21µM*	?	/	/
COc1ccc(C2(C(=O)NC3CCCc4c3[nH]c3ccccc43)CCOCC2)cc1 (stereo not drawn)	35µM*	/	/	/	/	/
CCC1CN(C(=O)N2CCC(C(=O)NCc3cccs3)CC2)c2ccccc2O1 (stereo not drawn)	-7%	/	21µM*	21µM*	/	/
COc1ccc(C2C=C3c4cc5c(cc4CCN3C3=C2C(=O)CCC3)OCCCO5)cc1 (stereo not drawn)	-25%	/	/	/	/	/
O=C(C1C2C(=O)N(CCOc3ccccc3)C[C@@]23C=C[C@@H]1O3)N1CCSCC1 (stereo partly drawn)	16%	/	/	/	/	/
Nc1ccc(C#Cc2c(-c3ccsc3)oc3ccc(N4CCOCC4)cc23)cc1	-3%	-22%	?	?	-1	?
SMILES	12-LOX inh	HT1080NT lethal	DT40 TDP1 no CPT	DT40 TDP1 CPT	IL-1B inflam inh	HT1080 IDH1KD tx
CC(C)(C(=O)NCC(F)(F)C(F)(F)F)C(=O)N[C@@H]1C(=O)Nc2ccccc2-c2ccccc21	28%[57.4 µM]	/	/	/	/	/
CCOc1cccc(/C=N/NC(=S)Nc2ccccc2[N+](=O)[O-])c1O	-24%	?	8.2µM*	9.2µM*	147	16µM*
O=C(O)COc1ccc(-c2nccc3c2C(=O)N(Cc2cccc(C(F)(F)F)c2)CC(COc2ccccc2)O3)cc1 (stereo not drawn)	42%	/	/	/	/	/
Cc1ccc(Nc2nc(CSc3nnnn3C)cs2)cc1	0%	11%	?	-20%	-5	1%
CCOC(=O)c1sc(NC(=O)C2c3ccccc3Oc3ccccc32)c(C(=O)OCC)c1C	-2%	/	-15%	-15%	/	/
CCc1ccc(C2CC(=O)N3CN(c4ccccc4)CSC3=C2C#N)cc1 (stereo not drawn)	?	0%	?	?	-14	-11%
COc1ccc(CNCC(=O)Nc2cc(C)nn2-c2nc(C)cc(C)n2)cc1OC	-6%	-4%	8.2µM*	9.2µM*	-4	-8%
C=CS(=O)(=O)N(Cc1ccccc1Br)[C@H](CO)CC(C)C	?	-12%	10µM*	23µM*	?	-20%
CSc1cccc(CN2CCC(CO)(Cc3cccc(C(F)(F)F)c3)CC2)c1	?	21µM*	16µM*	?	-96*	16µM*
O=C(c1ccncc1)N1CCN(c2cccc(C(F)(F)F)c2)CC1	3%	-5%	?	?	-2	-6%
CCOC(=O)C1=CCC(c2cccc3ccccc23)N(S(=O)(=O)c2ccc(C)cc2)C1 (stereo not drawn)	-53%	-16%	18µM*	15µM*	0	-28%
CC(C(=O)N1CCOCC1)n1ccc2cc(S(=O)(=O)N3CCCCCC3)ccc21 (stereo not drawn)	-26%	/	/	/	/	/
CCc1cccc(CC)c1NC(=S)NC(C)c1ccccc1 (stereo not drawn)	40µM*	-2%	23µM*	-85%	-25	7%
O=C(Nc1cccc(-c2ccc(N3CCOCC3)nn2)c1)c1ccccc1Cl	9%	-4%	-22%	-30%	-9	5%
CCn1c(=NC(=O)c2ccc(S(=O)(=O)N3CCCC3)cc2)sc2cc(Br)ccc21	-5%	/	-24%	?	/	/
OC(CN1C2=NCCN2c2ccccc21)c1ccc(Br)cc1 (stereo not drawn)	0%	-17%	21µM*	?	-62*	-24%
O=C(NC1CC2CCCC(C1)N2Cc1ccco1)NC12CC3CC(CC(C3)C1)C2 (stereo not drawn)	0%	-1%	18µM*	21µM*	-4	4%
Cc1ccc(C(C)C)c(OCC(=O)Nc2ccc3c(c2)nc(CN2CCCC2)n3C)c1	22%	16µM*	15µM*	?	-50*	23µM*
CC(C)CC(=O)N/C(N)=N/c1nc2ccccc2o1	244%	-16%	29µM*	?	37	0%
O=C(NNC1=C(C(=O)C(F)(F)F)CCC1)c1ccccc1Cl	0%	15µM*	1µM*	1.3µM*	67	?
